According to PubChem BioAssay (NCATS):
Values joined by “and” are separate entries in the source; they are usually repeats but may differ in a detail not shown here. Identical values can stand only once. Results filed as inconclusive are left out. Entries that show only a call come without a potency. Active and inactive are the calls of the source. Unless noted, calls follow the shape of the dose curve; as a rule, active = well fitted curve in the direction sought with a large enough effect; inconclusive = small, poorly fitted or top-dose-only effect, or another doubt; inactive = no such curve, though single readings can be large; an effect the other way counts as inactive or inconclusive.

Experiments:
[1] = Validation of Assay for Modulators of Lamin A Splicing (AID 1459; active = well fitted curve in the direction sought with a large enough effect in the signal ratio; the % refers to the signal ratio;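 also: cells exposed to compound for two days before reading; ratio rise marks activators and ratio drop marks inhibitors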)
Outline: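 Dual-reporter HeLa S3 line (lamin A-EGFP minigene, DsRed2) treated with compounds 48 hrs, 0.5% DMSO final. Endpoint: EGFP/DsRed2 total intensity ratio from laser-scanning microplate cytometry.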

[2] = target: DNA repair nuclease/redox regulator APEX1 (Homo sapiens) (UniProt P27695); experiment: qHTS Validation Assay for Inhibitors of the Human Apurinic/apyrimidinic Endonuclease 1 (APE1) (AID 1705; also: potency is read from the fitted curve at half-maximal effect;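 as to activity change, negative = inhibition: TAMRA fluorescence gain over two minutes as APE1 cuts a quenched THF abasic duplex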)
Chain of DNA repair nuclease/redox regulator APEX1 (Homo sapiens) (P27695 whole entry, looked up): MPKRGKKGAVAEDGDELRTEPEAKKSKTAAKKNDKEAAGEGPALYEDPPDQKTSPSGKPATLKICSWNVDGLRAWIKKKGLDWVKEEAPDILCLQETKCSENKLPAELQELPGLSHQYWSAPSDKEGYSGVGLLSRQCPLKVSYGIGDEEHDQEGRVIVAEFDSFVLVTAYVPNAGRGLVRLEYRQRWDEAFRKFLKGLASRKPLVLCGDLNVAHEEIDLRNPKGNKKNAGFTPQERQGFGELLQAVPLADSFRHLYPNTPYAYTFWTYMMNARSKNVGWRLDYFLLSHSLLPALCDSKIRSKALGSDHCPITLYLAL
Outline: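 Substrate: 50 nM final fluorophore/quencher THF-abasic duplex. Enzyme preincubated with compounds 15 min, RT. Progress derived from fluorescence difference, third minus first kinetic read.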

[3] = Counterscreen for APE1 Inhibitors: Fluorescent Dye Displacement Validation Assay (AID 1707)
Outline: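 Loss of Thiazole Orange fluorescence marks promiscuous DNA binders. The dye (250 nM) is mixed with 50 nM abasic-site dsDNA in pH7.5 Tris buffer containing MgCl2, then compounds are added and emission is read once.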

[4] = qHTS for differential inhibitors of proliferation of Plasmodium falciparum line 7G8 (AID 1815);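 also: parasite growth measured after three days of incubation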; also: potency is read from the fitted curve at half-maximal effect
[5] = qHTS for differential inhibitors of proliferation of Plasmodium falciparum line GB4 (AID 1816); conditions: Potency: Plasmodium falciparum GB4 proliferation inhibition;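 also: parasite growth measured after 72 h incubation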; also: potency is read from the fitted curve at half-maximal effect
[6] = qHTS for differential inhibitors of proliferation of Plasmodium falciparum line 3D7 (AID 1876); also: potency is read from the fitted curve at half-maximal effect
[7] = target: alpha-glucosidase (Oryza sativa, rice) (UniProt Q653V4); experiment: Counterscreen for Glucocerebrosidase Inhibitors: qHTS Assay for Rice alpha-Glucosidase at pH 5.0 (AID 997)
Outline: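 Endpoint fluorogenic assay at pH 5.0: compounds (0.7 nM to 77 uM) titrated against 4 nM rice enzyme and 400 uM 4-MU-alpha-glucoside for 20 min at room temperature; NaOH/glycine stop, read ex 365/em 440 nm, Hill-fitted AC50.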

[8] = qHTS Assay for Lipid Storage Modulators (AID 1519; calls by dose curve; also: potency is read from the fitted curve at half-maximal effect); conditions: Drosophila S3 cells, BODIPY lipid droplet/cell ratio, laser cytometry, cells loaded with oleic acid; for activity change, negative = inhibition: at 57.5 µM (top of the series)
Outline: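 Cells seeded at 5,000 per well were treated with compounds over a concentration series and loaded with oleic acid (400 uM, as added). Lipid droplet fluorescence (488 nm excitation, 500-530 nm channel) was read by laser-scanning cytometry and normalized to 20 uM Triacsin C.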

[9] = target: Endonuclease 4 (Escherichia coli (strain K12)) (UniProt P0A6C1); experiment: Counterscreen for APE1 Inhibitors: qHTS Validation Assay for Inhibitors of Endonuclease IV (AID 1708)
Outline: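 Conditions: 2 nM enzyme, 50 nM TAMRA/BHQ-2 substrate, pH 7.5 Tris buffer with 2 mM MgCl2, RT. Compound preincubation 15 min; readout three fluorescence reads 60 s apart, third-minus-first.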

[10] = target: Alpha-galactosidase A (Homo sapiens) (UniProt P06280); experiment: Counterscreen for Glucocerebrosidase Inhibitors: qHTS Assay for Human alpha-Galactosidase at pH 4.5 (AID 992)
Chain of Alpha-galactosidase A (Homo sapiens) (P06280 whole entry, looked up): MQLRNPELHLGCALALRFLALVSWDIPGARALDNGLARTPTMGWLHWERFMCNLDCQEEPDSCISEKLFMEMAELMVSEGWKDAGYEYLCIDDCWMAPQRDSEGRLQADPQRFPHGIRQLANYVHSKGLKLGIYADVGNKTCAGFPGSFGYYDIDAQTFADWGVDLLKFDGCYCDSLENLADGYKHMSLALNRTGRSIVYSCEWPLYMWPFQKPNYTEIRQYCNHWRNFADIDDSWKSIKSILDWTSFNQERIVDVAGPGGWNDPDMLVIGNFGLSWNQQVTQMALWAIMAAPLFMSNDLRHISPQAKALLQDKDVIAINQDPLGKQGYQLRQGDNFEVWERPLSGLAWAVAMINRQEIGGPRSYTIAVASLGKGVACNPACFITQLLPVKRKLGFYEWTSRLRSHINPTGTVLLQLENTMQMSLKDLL
Outline: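 Each compound is preincubated briefly with 2 nM enzyme before substrate addition (80 uM); plates then sit 20 min at ambient temperature, are quenched with 1M NaOH/1M glycine, and read fluorometrically.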

[11] = measured here: cell count channel max response
[12] = measured here: lipid channel max response

For `CCOC(=O)C12CC1/C(=N/O)c1ccccc1O2` (stereo unspecified), the outcome [1] was “inactive”, the Potency [2] was “inactive” and the Potency [3] was “inactive”. The Potency [4] was “inactive”, the Potency [5] was “inactive” and the Potency [6] was “inactive”.
With `CCCCCCCCCCC/C=C\C(C)(C)/C=C\CCCC(=O)O` the outcome [7] was “inactive”, the outcome [1] was “inactive” and the Potency [2] was 35.5 µM (active). For the same compound, the Potency [3] was “inactive”, the Potency [5] was “inactive” and the Potency [6] was “inactive”.
With `Nc1ccc2c3c(cccc13)C(=O)NC2=O` the outcome [7] was “inactive”, the activity change, negative = inhibition [8] was 0.251% (inactive) and the max response [8, 11] was -11.6%. For the same compound, the max response [8, 12] was -11.3% and the Potency [9] was “inactive”.
With `O=c1cc(-c2ccccc2)[nH]c2nc(Cl)ccc12` the outcome [10] was “inactive”, the outcome [7] was “inactive” and the activity change, negative = inhibition [8] was 0.241% (inactive). The max response [8, 11] was 61.8%, the max response [8, 12] was 65% and the Potency [2] was “inactive”. The Potency [3] was “inactive”, the Potency [9] was “inactive” and the Potency [4] was 10 µM (active). For the same compound, the Potency [5] was 14.1 µM (active).
With `C/C(=C\c1ccc(C(=O)O)cc1)c1ccc2c(c1)C(C)(C)CCC2(C)C` the outcome [10] was “inactive”, the outcome [7] was “inactive” and the activity change, negative = inhibition [8] was -4.87% (inactive) and -0.58% (inactive). The max response [8, 11] was -0.191% and 31.2%, the max response [8, 12] was -3.14% and 29.9% and the Potency [2] was “inactive”. The Potency [3] was “inactive” and the Potency [5] was “inactive”.
For `Clc1nccc2c1ccc1ccccc12`, the outcome [7] was “inactive”, the activity change, negative = inhibition [8] was -1.52% (inactive) and the max response [8, 11] was -15.2%. The max response [8, 12] was -17.8%, the Potency [3] was “inactive” and the Potency [4] was “inactive”. The Potency [5] was “inactive” and the Potency [6] was “inactive”.
For `CN(C)S(=O)(=O)c1ccc2c(c1)/C(=C/c1cc3c([nH]1)CCCC3)C(=O)N2`, the outcome [10] was “inactive”, the outcome [7] was “inactive” and the Potency [8] was 28.2 µM (active). For the same compound, the max response [8, 11] was 59.5%, the max response [8, 12] was -52.8% and the Potency [2] was “inactive”. For the same compound, the Potency [3] was “inactive”, the Potency [9] was “inactive” and the Potency [4] was 4.47 µM (active). The Potency [5] was 5.01 µM (active) and the Potency [6] was 3.55 µM (active).
With `CC[C@@H]1Cc2cc(O)ccc2C2=C1c1ccc(O)cc1C[C@H]2CC` the outcome [7] was “inactive”, the activity change, negative = inhibition [8] was -3.04% (inactive) and the max response [8, 11] was -26.2%. For the same compound, the max response [8, 12] was -25.3%, the Potency [2] was “inactive” and the Potency [9] was “inactive”. The Potency [4] was 5.62 µM (active), the Potency [5] was 4.47 µM (active) and the Potency [6] was 11.2 µM (active).
In the case of `CN1CCc2cc(Cl)c(O)cc2[C@@H](c2ccccc2)C1`, the activity change, negative = inhibition [8] is reported as 0.829% (inactive), the max response [8, 11] is reported as 25.8% and the max response [8, 12] is reported as 26.8%.
For `CCCCOC(=O)NS(=O)(=O)c1sc(CC(C)C)cc1-c1ccc(Cn2c(CC)nc3c(C)cc(C)nc32)cc1`, the outcome [10] was “inactive”, the outcome [7] was “inactive” and the activity change, negative = inhibition [8] was -0.147% (inactive). The max response [8, 11] was 28.5%, the max response [8, 12] was 27.6% and the Potency [3] was “inactive”. For the same compound, the Potency [4] was 7.08 µM (active), the Potency [5] was 8.91 µM (active) and the Potency [6] was 11.2 µM (active).
In the case of `CC(N)(Cc1ccc(O)c(O)c1)C(=O)O` (stereo unspecified), the outcome [1] is reported as “inactive”, the Potency [3] is reported as “inactive” and the Potency [4] is reported as “inactive”. For the same compound, the Potency [6] was “inactive”.
In the case of `CCCCOc1cc(CC2CNC(=O)N2)ccc1OC` (stereo unspecified), the activity change, negative = inhibition [8] is reported as 7.3% (inactive), the max response [8, 11] is reported as 28.9% and the max response [8, 12] is reported as 40.3%. The Potency [2] was “inactive”, the Potency [3] was “inactive” and the Potency [6] was “inactive”.
For `CCCCCCCCCCCCCCCCCCOC[C@H](COP(=O)([O-])OCC[N+](C)(C)C)OC`, the activity change, negative = inhibition [8] was 1.74% (inactive), the max response [8, 11] was 55.6% and the max response [8, 12] was 57.7%. The Potency [2] was “inactive”, the Potency [3] was “inactive” and the Potency [9] was “inactive”. The Potency [4] was “inactive”, the Potency [5] was “inactive” and the Potency [6] was “inactive”.
In the case of `NC1(C(=O)O)CC1`, the outcome [10] is reported as “inactive”, the outcome [7] is reported as “inactive” and the activity change, negative = inhibition [8] is reported as 3.79% (inactive). The max response [8, 11] was 18.9%, the max response [8, 12] was 25.1% and the Potency [2] was “inactive”. The Potency [3] was “inactive”, the Potency [9] was “inactive” and the Potency [6] was 11.2 µM (active).
With `NC1CCN(O)C1=O` (stereo unspecified) the outcome [1] was “inactive”, the Potency [3] was “inactive” and the Potency [9] was “inactive”. For the same compound, the Potency [4] was “inactive”, the Potency [5] was “inactive” and the Potency [6] was “inactive”.
In the case of `CC#CCOC(=O)c1c(C)nc2sc3c(c2c1N)CCC(O)C3` (stereo unspecified), the activity change, negative = inhibition [8] is reported as -1.83% (inactive), the max response [8, 11] is reported as 5.64% and the max response [8, 12] is reported as 4.05%. For the same compound, the Potency [2] was “inactive”, the Potency [3] was “inactive” and the Potency [9] was “inactive”. The Potency [6] was 11.2 µM (active).
In the case of `O=C(O)Cc1c[nH]c2ccc(O)cc12`, the outcome [7] is reported as “inactive”, the activity change, negative = inhibition [8] is reported as 1.1% (inactive) and the max response [8, 11] is reported as -19.7%. The max response [8, 12] was -16.3%, the Potency [2] was “inactive” and the Potency [3] was “inactive”. The Potency [4] was “inactive” and the Potency [5] was “inactive”.
With `O=c1ccn([C@@H]2O[C@H](COP(=O)(O)OP(=O)(O)O)[C@@H](O)[C@H]2O)c(=O)[nH]1` the activity change, negative = inhibition [8] was 1.87% (inactive), the max response [8, 11] was -6.87% and the max response [8, 12] was -4.31%. For the same compound, the Potency [2] was “inactive”, the Potency [3] was “inactive” and the Potency [9] was “inactive”. For the same compound, the Potency [4] was “inactive” and the Potency [5] was “inactive”.
In the case of `CC1CNCCN1S(=O)(=O)c1cccc2cnccc12` (stereo unspecified), the activity change, negative = inhibition [8] is reported as -0.941% (inactive), the max response [8, 11] is reported as 3.07% and the max response [8, 12] is reported as 3.63%. The Potency [2] was “inactive”, the Potency [3] was “inactive” and the Potency [9] was “inactive”. For the same compound, the Potency [5] was 12.6 µM (active) and the Potency [6] was “inactive”.
In the case of `CNCCNS(=O)(=O)c1cccc2cnccc12`, the outcome [10] is reported as “inactive”, the outcome [7] is reported as “inactive” and the activity change, negative = inhibition [8] is reported as 0.292% (inactive). The max response [8, 11] was 5.66%, the max response [8, 12] was 5.52% and the Potency [2] was “inactive”. The Potency [3] was “inactive”, the Potency [9] was “inactive” and the Potency [4] was “inactive”. The Potency [5] was “inactive” and the Potency [6] was “inactive”.
In the case of `CC(C)(CO)Cc1cc(C(C)(C)C)c(O)c(C(C)(C)C)c1`, the outcome [10] is reported as “inactive”, the outcome [7] is reported as “inactive” and the activity change, negative = inhibition [8] is reported as -0.753% (inactive). For the same compound, the max response [8, 11] was -30.7%, the max response [8, 12] was -34% and the Potency [2] was “inactive”. The Potency [3] was “inactive” and the Potency [6] was 3.98 µM (active).
In the case of `CN(C)C(=O)/N=N/C(=O)N(C)C`, the outcome [1] is reported as “inactive”, the Potency [3] is reported as “inactive” and the Potency [9] is reported as “inactive”. For the same compound, the Potency [4] was “inactive”, the Potency [5] was “inactive” and the Potency [6] was “inactive”.
In the case of `N=C(N)SCCc1cnc[nH]1`, the outcome [10] is reported as “inactive”, the outcome [7] is reported as “inactive” and the activity change, negative = inhibition [8] is reported as 2.03% (inactive). The max response [8, 11] was 1.98%, the max response [8, 12] was 5.06% and the Potency [2] was “inactive”. The Potency [3] was “inactive”, the Potency [9] was “inactive” and the Potency [4] was “inactive”. For the same compound, the Potency [5] was “inactive” and the Potency [6] was “inactive”.
